Sm TGR inh: blocks Schistosoma mansoni thioredoxin glutathione reductase; Q962Y6; purified TGR, DTNB reduction, TNB absorbance 405 nm; Potency, µM (doses to about 114 µM), hits mostly inhibitors; 3% of 360,000 active; AID 485364; note: nearly all actives have a fitted effect of over 60% in size
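Kinetic colorimetric format: TGR-catalysed, NADPH-driven DTNB reduction monitored via TNB absorbance. Enzyme dispensed at 20 nM; compound exposure 15 min at room temperature before reaction start.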
RE007 growth inh: less growth of the S. pombe RE007 Vpr strain. S. pombe RE007 Vpr strain, BacTiter-Glo ATP luminescence, 24 h. Potency, µM (series often up to 92.2 µM), hits mostly inhibitors. 0.21% of 360,000 active. AID 651644; active = well fitted falling curve with a large enough effect; inconclusive = small, poorly fitted or top-dose-only effect; inactive = no such curve, though single readings can be large or run the other way; note: nearly all actives have a fitted effect of over 50% in size
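Fission yeast RE007 carrying one integrated HIV-1 vpr copy, seeded at OD 0.01 in PMG+AL medium with 23 nL pinned compound. Grown 24 h at 30 degrees; viability read by BacTiter-Glo luminescence after 5 min.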
Tb PYK inh: blocks Trypanosoma brucei pyruvate kinase. AID 624173. Potency, µM (highest dose often 76.8 µM), usual class: inhibitors. TbPYK enzyme, Kinase-Glo Plus ATP luminescence, 45 min. 0.12% of 410,000 active; note: nearly all actives have a fitted effect of over 50% in size
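Screened from lowest to highest concentration, compounds were pinned into TbPYK/substrate mixtures, and ADP (130 uM final) was added. Plates sat at room temperature for 45 min prior to Kinase-Glo Plus detection by luminescence.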
LmPK inh: LmPK (Leishmania mexicana) enzyme inhibition | Q27686 | purified LmPK, Kinase-Glo ATP luminescence, 1 h | Potency, µM (titrated, usually from 57.5 µM), hits mostly inhibitors | 0.37% of 290,000 active | AID 1721
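Kinase-Glo luminescence read after 1 h RT reaction of 0.1 nM LmPK with 0.5 mM PEP and 0.1 mM ADP. Activity scaled between uninhibited and enzyme-free controls.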
Giardia FBPA inh: Giardia lamblia aldolase inhibition | A8B2U2 | purified Giardia FBPA | Potency, µM (series often up to 59.6 µM), hits mostly inhibitors | 0.71% of 290,000 active | AID 2451; note: nearly all actives have a fitted effect of over 55% in size
Target sequence (A8B2U2 whole entry, looked up): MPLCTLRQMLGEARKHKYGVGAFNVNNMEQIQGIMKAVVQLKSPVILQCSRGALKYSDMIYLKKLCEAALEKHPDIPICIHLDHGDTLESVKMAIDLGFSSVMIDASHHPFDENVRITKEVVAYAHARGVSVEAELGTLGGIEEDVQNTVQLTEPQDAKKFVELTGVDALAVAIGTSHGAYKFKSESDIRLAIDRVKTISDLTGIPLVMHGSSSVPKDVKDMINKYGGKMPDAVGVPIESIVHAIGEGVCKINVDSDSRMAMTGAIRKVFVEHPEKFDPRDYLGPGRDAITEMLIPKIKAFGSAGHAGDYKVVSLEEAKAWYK
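40 nM FBPA preincubated 10 min at RT with compound (up to 57.5 uM final), then substrate plus GAPDH/TPI/NAD/arsenate coupling and diaphorase/resazurin added. Fluorescence read after 20 min at RT, 525/598 nm.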
Each line names hits and unclear results; the compound was inactive in the other large screens. Rows were chosen to be rich in hits. Some 3.3% of all compounds tested hit in one or more screens of this group. Unless noted, calls come from the whole dose curve; as a rule, active = well fitted curve in the direction sought with a large enough effect; inconclusive = small, poorly fitted or top-dose-only effect, or another doubt; inactive = no such curve, though single readings can be large; an effect the other way counts as inactive or inconclusive.

CC1(C)CC(N2CN(C3CCCCC3)CC2=O)CC(C)(C)N1	none
CCOC1CCc2c(C)nc(N)nc2S1 (stereo unspecified)	none (no result: RE007 growth inh)
O=C(NNc1ccccc1C(F)(F)F)c1cccs1	none
COc1ccc(CCC(=O)Nc2nnc(C)s2)cc1	none (no result: Sm TGR inh, LmPK inh, Giardia FBPA inh)
O=C(COc1cccnc1[N+](=O)[O-])c1ccc(Cl)s1	Sm TGR inh 2µM, RE007 growth inh inconclusive, Giardia FBPA inh inconclusive
O=C(O)Cc1ccc(NC(=S)Nc2ccc(Br)cc2Cl)cc1	Sm TGR inh 22.4µM
COc1ccccc1Nc1c2c(nc3ccc(NC(=O)c4ccc(OC)c(OC)c4)cc13)CCCC2	none (no result: RE007 growth inh, LmPK inh, Giardia FBPA inh)
CCCCN(CC)Cc1c(O)ccc2c(-c3ccccc3)cc(=O)oc12	Sm TGR inh 50µM
Cn1cnnc1SCC(=O)N1CCc2ccccc2C1	none (no result: Sm TGR inh, LmPK inh, Giardia FBPA inh)
CCc1cc2ccc(OC)cc2nc1SCC(=O)NNC(=O)c1ccco1	Sm TGR inh 8.9µM
N#CCCS(=O)(=O)c1nnnn1-c1ccccc1	Sm TGR inh 7.08µM (no result: RE007 growth inh, Tb PYK inh)
Cc1c(Cl)cccc1NS(=O)(=O)c1ccccc1	none (no result: Sm TGR inh, LmPK inh, Giardia FBPA inh)
COc1cccc(CC2(CO)CCCN(Cc3ccc(-c4ccco4)cc3)C2)c1 (stereo unspecified)	Sm TGR inh 17.8µM
CCC(C(=O)OC)n1cnc2c(nnn2-c2ccccc2)c1=O (stereo unspecified)	none
CCOC(=O)c1ccc(NC(=O)c2ccc(CO)c(C(=O)NC3CCN(C(=O)OCC)CC3)c2)cc1	none
NS(=O)(=O)c1ccc(NC2=CC(c3ccc([N+](=O)[O-])cc3)N(c3ccc(S(N)(=O)=O)cc3)C2=O)cc1 (stereo unspecified)	Sm TGR inh 18µM
O=C(CCl)N(C/C=C/c1ccccc1)c1ccc2c(c1)OCCO2	Sm TGR inh 7.1µM
O=C(O)/C=C/C(=O)NCCc1ccccc1	none
CC(=O)c1c2c3c(cccc3n(C)c1=O)C(=O)c1ccccc1-2	Sm TGR inh 8.9µM
O=C(CC(SCCO)c1ccc2c(c1)OCO2)c1cccs1 (stereo unspecified)	none
COc1ccc2ccccc2c1C(=O)/C=C\c1ccoc1	Sm TGR inh 22µM, Giardia FBPA inh inconclusive
Cc1ccccc1-n1c(Cn2c(=O)sc3ccccc32)nnc1SCC(=O)Nc1nccs1	none
O=C(OCc1nc2ccc(Cl)cc2n1CCO)c1ccccc1	Sm TGR inh 18µM
COc1ccc(Br)c(OC)c1C(=O)NC(=O)Nc1nc(C)cc(C)n1	Giardia FBPA inh 20µM
CCc1nnc(NS(=O)(=O)c2ccc(NC(=S)NC(=O)c3cccnc3)cc2)s1	Sm TGR inh 18µM
CC1(C)CC(NC(=O)c2ccc(-c3ccc([N+](=O)[O-])cc3)o2)CC(C)(C)N1	Sm TGR inh 39.8µM (no result: Giardia FBPA inh)
CN1CCN(Cc2c(O)ccc3cc(-c4ccccc4)c(=O)oc23)CC1	none (no result: RE007 growth inh, LmPK inh, Giardia FBPA inh)
CN(C)c1ccc(CN(C(=O)c2cccs2)C2CCS(=O)(=O)C2)cc1 (stereo unspecified)	none
COc1cc(OC)c(N(C)C(=O)c2sc3nc4n(c(=O)c3c2C)CCCC4)cc1Cl	Sm TGR inh 32µM (no result: RE007 growth inh, LmPK inh, Giardia FBPA inh)
O=C(NC(=S)NCc1ccc(-c2nc3ccccc3s2)cc1)c1ccco1	none
CC(C)CNc1ncnc2c1ncn2[C@H]1CN(CCN2CCOCC2)C[C@@H](CO)O1	none (no result: Sm TGR inh, LmPK inh, Giardia FBPA inh)
S=c1[nH]nc(Cc2cccs2)n1-c1ccccc1	Tb PYK inh 8.91µM, LmPK inh inconclusive (no result: Giardia FBPA inh)
O=C(/C=C/c1ccco1)NCCCN1CCOCC1	Sm TGR inh 11µM
CCN1CCN(C2=C(NS(=O)(=O)c3ccccc3)C(=O)c3ccccc3C2=O)CC1	Sm TGR inh inconclusive (no result: Giardia FBPA inh)
Cc1ccc(Cn2c(Sc3nccc(C)n3)nc3c2c(=O)[nH]c(=O)n3C)cc1	none
CCNC(=S)Nc1ccc(C)c(S(=O)(=O)Nc2ccccc2OC)c1	Sm TGR inh 2.8µM
CCOc1ccccc1N1Cc2ccccc2C1	Sm TGR inh 13µM
COc1ccc(C(=O)NCC(=O)Nc2cccc(S(=O)(=O)NCc3ccco3)c2)cc1OC	Sm TGR inh 45µM
Cc1cccc(NC(=O)Cn2nc(-c3ccco3)ccc2=O)c1C	Sm TGR inh 32µM
CCOC(=O)C1=C(C)OC(=Cc2ccccc2)C1=O	none (no result: Sm TGR inh, LmPK inh, Giardia FBPA inh)
COc1ccc(NC(=O)Nc2cccs2)cn1	Sm TGR inh 13µM
CCCC(=O)NCc1ccc2c(c1)cc(C)n2C	none
Cc1csc(NC(=O)Cc2ccc(Br)cc2)n1	none
COc1ccc(C(=O)CCS(=O)(=O)c2ccc(C)cc2)cc1OC	Sm TGR inh 0.45µM, RE007 growth inh inconclusive
COc1ccc(-n2c(-c3cccc(C)c3[N+](=O)[O-])n[nH]c2=S)cc1	Tb PYK inh inconclusive, LmPK inh inconclusive
Cc1ccc(N2CCN(c3nc4ccccc4c4nnc(C)n34)CC2)c(C)c1	none (no result: RE007 growth inh, LmPK inh, Giardia FBPA inh)
Cc1ccc2c(c1)CC1(CN2C)C(=O)OC2(CCCCC2)OC1=O	Sm TGR inh inconclusive, LmPK inh 14µM, Giardia FBPA inh inconclusive
CN(Cc1ccccc1)C(=C(Cl)Cl)C(=C1NCCN1)[N+](=O)[O-]	Sm TGR inh 35.5µM, Giardia FBPA inh inconclusive
Cc1ccc(-c2nnn(CC(=O)N(Cc3ccccc3F)C(C(=O)NC3CCCC3)c3ccncc3)n2)o1 (stereo unspecified)	Sm TGR inh 40µM
COc1ccc(CCNC(=O)C2CCN(S(=O)(=O)c3cccs3)CC2)cc1OC	none
O=C(c1ccc(O)c(Br)c1)c1cc(Br)ccc1O	RE007 growth inh 63µM (no result: Sm TGR inh, LmPK inh, Giardia FBPA inh)

Source: PubChem BioAssay
